# Assay results as given in PubChem BioAssay (Tox21).
# Where “and” joins values, the source holds several entries; their conditions need not be identical. Equal entries are not always repeated. Records with an inconclusive call do not appear. A call without a number means that no potency is given here. Some compounds were tested as several samples or in several runs, with calls that do not always agree. Calls of active or inactive are those of the source. Unless noted, calls follow the shape of the dose curve; as a rule, active = well fitted curve in the direction sought with a large enough effect in the repeat runs; inconclusive = weak or mixed curves; inactive = no such curve, though single readings can be large; an effect the other way counts as inactive or inconclusive.
# What was measured:
# [1] = qHTS assay to identify small molecule agonists of the hypoxia (HIF-1) signaling pathway (AID 1224846; active = well fitted activation curve with a large enough effect in the signal ratio in the repeat runs, not every such curve was filed as active; the % refers to the signal ratio; also: potency is read from the fitted curve at half-maximal effect); details: HRE-bla ME-180 cells, beta-lactamase ratio, 17 h; series mostly up to 76.8 µM
# In short: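 Hypoxia-pathway activation was scored as increased beta-lactamase from an HRE-controlled reporter in ME-180 cells; plated at 2,000 cells per well with 0.5% dialyzed FBS, they were exposed 17 hrs to compounds and then given CCF4-AM.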
# [2] = qHTS assay to identify small molecule agonists of H2AX - cell viability counter screen (AID 1224847; calls by dose curve; also: nearly all actives have a fitted effect of over 30% in size; also: potency is read from the fitted curve at half-maximal effect); details: CHO-K1 viability, CellTiter-Glo luminescence, 3 h; series mostly up to 154 µM
# In short: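 Cytotoxicity counter screen in wild-type CHO-K1 cells: a 3 hr compound treatment at 37C across 15 concentrations, followed by CellTiter-Glo luminescence to gauge viable cells.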
# [3] = qHTS assay to identify small molecule antagonists of the estrogen related receptor (ERR) signaling pathway from Tox21 library (AID 1224848); details: ERR reporter cell line, luciferase antagonist mode, 18 h; series mostly up to 92.4 µM; also: nearly all actives have a fitted effect of over 50% in size; also: potency is read from the fitted curve at half-maximal effect
# In short: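 Screening used an ERR reporter line supplied by NTP, exposed for 18 h at 37 C to library compounds delivered in DMSO. Signal was luciferase luminescence developed with ONE-Glo at room temperature for 30 min.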
# [4] = qHTS assay to identify small molecule agonists of the estrogen related receptor (ERR) signaling pathway from Tox21 library (AID 1224849; calls by dose curve; also: nearly all actives have a fitted effect of over 15% in size); details: ERR reporter cell line, ONE-Glo luciferase, 18 h
# In short: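 Six hours post-seeding at 37 C/5% CO2, ERR cells receive DMSO-solubilised compounds; after 18 h at 37 C, ONE-Glo reagent is applied and luminescence recorded.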
# [5] = qHTS RealTime-Glo MT Cell Viability Assay in HepG2 cells - 24 hour (AID 1224867); details: RealTime-Glo luminescence; series mostly up to 76.8 µM; also: nearly all actives have a fitted effect of over 50% in size; also: potency is read from the fitted curve at half-maximal effect
# In short: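 HepG2 suspension premixed with RealTime-Glo reagents is plated at 600 cells per well and left 5 h at 37 C/5% CO2. Compounds in DMSO then go in, and bioluminescence reflecting viable cell number is recorded over 40 h.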
# [6] = qHTS RealTime-Glo MT Cell Viability Assay in HEK293 cells - 32 hour (AID 1224868); details: RealTime-Glo luminescence; series mostly up to 76.8 µM; also: nearly all actives have a fitted effect of over 50% in size; also: potency is read from the fitted curve at half-maximal effect
# In short: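 Reads taken at 0, 8, 16, 24, 32 and 40 h from the same wells. HEK293 cells (600/well) carried RealTime-Glo reagents from seeding, with compound added after a 5 h settle at 37 C.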
# [7] = A CellTox Green Cytotoxicity Assay to monitor cytotoxicity in HEK293 cells - 0 hour (AID 1224869); details: CellTox Green fluorescence; series mostly up to 76.8 µM; also: nearly all actives have a fitted effect of over 50% in size; also: potency is read from the fitted curve at half-maximal effect
# In short: (§1)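 Seeding of HEK293 cells together with cytotoxicity dye preceded a 5 h incubation at 37 C/5% CO2. Test compounds in DMSO were then added and fluorescence monitored across 40 h.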
# [8] = qHTS RealTime-Glo MT Cell Viability Assay in HepG2 cells - 40 hour (AID 1224870); details: RealTime-Glo luminescence; series mostly up to 76.8 µM; also: nearly all actives have a fitted effect of over 50% in size; also: potency is read from the fitted curve at half-maximal effect
# In short: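 HepG2 cells mixed with RealTime-Glo MT reagents (NanoLuc plus cell-permeant prosubstrate) were seeded at 600 cells/well, incubated 5 h at 37 C/5% CO2, then pinned with compounds in DMSO; nonlytic luminescence tracked viability during 40 h treatment.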
# [9] = A CellTox Green Cytotoxicity Assay to monitor cytotoxicity in HEK293 cells - 40 hour (AID 1224871); details: CellTox Green fluorescence; series mostly up to 76.8 µM; also: nearly all actives have a fitted effect of over 45% in size; also: potency is read from the fitted curve at half-maximal effect
# In short: as §1
# [10] = qHTS assay to identify small molecule agonists of H2AX (AID 1224845; active = well fitted activation curve with a large enough effect in the signal ratio in the repeat runs, not every such curve was filed as active; the % refers to the signal ratio); details: CHO-K1 phospho-H2AX Ser139 HTRF, 3 h; series mostly up to 154 µM
# In short: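 Wild-type CHO-K1 cells plated overnight, then exposed 3 hr at 37C to compounds at 15 concentrations (0.76% DMSO). Lysed, then HTRF anti-pH2AX(S139)-cryptate/anti-H2AX-d2 detection after 24 hr at room temperature; emissions 665 and 620 nm.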
SMILES,Potency [1],Potency [2],Potency [3],"activity change, positive = activation ([4]; at 92.4 µM (top of the series))",Potency [5],Potency [6],Potency [7],Potency [8],Potency [9],"activity change, positive = activation ([4]; at 42.5 µM (top of the series))",Potency [10]
O=S(=O)(O)c1ccccc1/C=C/c1ccc(-c2ccc(/C=C/c3ccccc3S(=O)(=O)O)cc2)cc1,39.4 µM (active),inactive,inactive,4.34% (inactive),inactive,inactive,inactive,inactive,inactive,–,–
Nc1ccc(Oc2ccc(Cl)cc2)cc1,inactive,–,–,-19.3% (inactive),inactive,–,–,inactive,inactive,–,–
Nc1nc2c(ncn2COCCO)c(=O)[nH]1,inactive,inactive,inactive,–,inactive,–,inactive,inactive,inactive,-1.87% (inactive),–
CCCCN(CCCC)CC(O)c1cc(Cl)cc2c1-c1ccc(Cl)cc1/C2=C/c1ccc(Cl)cc1 (stereo unspecified),inactive,–,–,–,–,inactive,inactive,–,inactive,-23.2% (inactive),–
CC1=Nc2ccccc2C1(C)C,inactive,89.9 µM (active),inactive,–,inactive,–,inactive,inactive,inactive,–,–
CCc1oc2ccccc2c1C(=O)c1cc(I)c(O)c(I)c1,–,–,–,–,inactive,inactive,inactive,inactive,inactive,–,inactive
Cc1cc(C(C#N)c2ccc(Cl)cc2)c(Cl)cc1NC(=O)c1cc(I)cc(I)c1O (stereo unspecified),–,–,26.6 µM (active),–,inactive,–,inactive,inactive,inactive,-52.3% (inactive),inactive
C=CC(=O)Nc1cc2c(Nc3ccc(F)c(Cl)c3)ncnc2cc1OCCCN1CCOCC1,–,–,16.8 µM (active),–,8.49 µM (active),9.52 µM (active),inactive,10.7 µM (active),10.7 µM (active),-63.1% (inactive),inactive
O=C(/C=C/c1ccc(O)c(O)c1)O[C@@H](C(=O)O)[C@@H](OC(=O)/C=C/c1ccc(O)c(O)c1)C(=O)O,inactive,inactive,–,–,inactive,–,–,inactive,inactive,–,–
[Cl][Pt-2]([Cl])([Cl])[Cl],inactive,inactive,inactive,-8.8% (inactive),inactive,–,inactive,inactive,inactive,–,–
C#C[C@]1(OC(C)=O)CC[C@H]2[C@@H]3CCC4=C[C@@H](OC(C)=O)CC[C@@H]4[C@H]3CC[C@@]21C,inactive,–,23.7 µM (active),–,inactive,–,inactive,inactive,–,-53.5% (inactive),–
C=C(C)C(=O)OCCCCCCCCCC,inactive,inactive,inactive,2.01% (inactive),inactive,inactive,–,inactive,–,–,–
O=[N+]([O-])c1ccc(O)cc1C(F)(F)F,–,–,6.11 µM (active),-63.3% (inactive),inactive,34.7 µM (active),–,inactive,inactive,–,inactive
Clc1nnc(Cl)c2ccccc12,inactive,inactive,–,–,inactive,inactive,inactive,inactive,inactive,–,–
Nc1cc(Cl)c(O)c(Cl)c1,inactive,–,inactive,-4.45% (inactive),inactive,–,inactive,inactive,–,–,–
CCN(CC)c1ccc2c(-c3ccc(S(=O)(=O)O)cc3S(=O)(=O)[O-])c3ccc(=[N+](CC)CC)cc-3oc2c1,inactive,20.7 µM (active),35.5 µM (active),-38.9% (inactive),inactive,inactive,inactive,inactive,inactive,–,–
CN1CCCCC1CCN1c2ccccc2Sc2ccc(S(C)=O)cc21 (stereo unspecified),–,–,–,–,inactive,–,inactive,inactive,inactive,–,inactive
C=CCCC(=O)/C=C/C1C(C)=CCCC1(C)C (stereo unspecified),inactive,89.8 µM (active),–,–,inactive,inactive,inactive,inactive,24.5 µM (active),–,–
COc1c(C)c2c(c(O)c1C/C=C(\C)CCC(=O)OCCN1CCOCC1)C(=O)OC2,inactive,inactive,inactive,–,inactive,inactive,–,inactive,inactive,-23.6% (inactive),–
Cc1ccc(O)c(O)c1,inactive,–,inactive,–,inactive,–,–,inactive,–,–,–
Cc1ccc(N/N=c2\c(=O)cc/c(=N\Nc3ccc(S(=O)(=O)O)cc3)c2=O)c(C)c1,inactive,–,inactive,-2.81% (inactive),inactive,inactive,–,inactive,inactive,–,–
O=C1C(c2[nH]c3ccc(S(=O)(=O)O)cc3c2O)=Nc2ccc(S(=O)(=O)O)cc21,inactive,inactive,inactive,-7.96% (inactive),inactive,–,inactive,inactive,inactive,–,–
COC(=O)Nc1nc2ccc(C(=O)c3ccccc3)cc2[nH]1,inactive,inactive,–,–,inactive,0.848 µM (active),inactive,inactive,inactive,–,–
CCOC(=O)c1ccc(C2CCC(NC[C@H](O)COc3ccc(O)c(NS(C)(=O)=O)c3)CC2)cc1 (stereo partly specified),inactive,–,56.4 µM (active),-46.8% (inactive),45.2 µM (active),20.2 µM (active),inactive,50.7 µM (active),–,–,–

SMILES,Potency [1],Potency [2],Potency [3],"activity change, positive = activation ([4]; at 92.4 µM (top of the series))",Potency [5],Potency [6],Potency [7],Potency [8],Potency [9],"activity change, positive = activation ([4]; at 42.5 µM (top of the series))",Potency [10]
C#C[C@]1(O)CC[C@H]2[C@@H]3[C@H](C)CC4=C(CCC(=O)C4)[C@H]3CC[C@@]21C,inactive,–,23.7 µM (active),–,inactive,inactive,inactive,inactive,inactive,-32.4% (inactive),–
COc1cc(S(=O)(=O)O)c(C)cc1N=Nc1c(O)ccc2cc(S(=O)(=O)O)ccc12,inactive,45 µM (active),–,-21.5% (inactive),–,inactive,–,inactive,inactive,–,–
CCOC(=O)NNc1ccc(N(CC)CC(C)O)nn1 (stereo unspecified),inactive,inactive,inactive,–,inactive,inactive,inactive,inactive,inactive,0.457% (inactive),–
c1ccc(SSc2ccccc2)cc1,inactive,inactive,–,–,inactive,inactive,inactive,inactive,inactive,–,–
CC(C)CCOC(=O)/C=C/c1ccccc1,inactive,inactive,–,–,inactive,inactive,inactive,inactive,inactive,–,–
CC(=O)Oc1cc2c(s1)CCN(C(C(=O)C1CC1)c1ccccc1F)C2 (stereo unspecified),inactive,inactive,inactive,–,inactive,inactive,–,inactive,inactive,-6.5% (inactive),–
[Cu+],–,–,–,–,–,–,inactive,34.7 µM (active),inactive,–,inactive
CC(=O)[C@H]1CC[C@H]2[C@@H]3CCC4=CC(=O)CC[C@]4(C)[C@H]3CC[C@]12C,–,100 µM (active) and 101 µM (active),13.6 µM (active) and 15.4 µM (active),-73.5% (inactive) and -66.4% (inactive),–,–,inactive,inactive,24.4 µM (active) and 34.7 µM (active),–,–
CN(C)c1ccc(C(=C2C=CC(=[N+](C)C)C=C2)c2ccc(N(C)C)cc2)cc1,–,3.17 µM (active) and 12.7 µM (active) and 13.9 µM (active),–,–,24.4 µM (active) and 24.5 µM (active) and 10.7 µM (active),–,inactive,34.5 µM (active) and 43.6 µM (active) and 26.8 µM (active),21.9 µM (active) and 21.3 µM (active),–,–
O=C(c1ccc(O)c(O)c1)c1ccc(O)cc1O,–,inactive,54.4 µM (active),-38% (inactive),inactive,27.5 µM (active),inactive,inactive,–,–,–
CN(C)[C@@H](CCOc1cccc2ccccc12)c1ccccc1,inactive,–,–,–,–,–,inactive,–,–,-27.2% (inactive),–
COC1=C(OC)C(=O)C(CCCCCCCCCCO)=C(C)C1=O,–,–,18.8 µM (active),–,inactive,5.35 µM (active),inactive,inactive,inactive,-46.7% (inactive),–
O=c1[nH]c(=O)n([C@H]2C[C@H](O)[C@@H](CO)O2)cc1F,–,–,–,–,inactive,–,inactive,inactive,inactive,–,–
CC(C)NC[C@@H](O)COc1ccc(CC(N)=O)cc1,–,inactive,–,–,inactive,inactive,inactive,inactive,inactive,–,–
CNC(=O)c1ccccc1Sc1ccc2c(/C=C/c3ccccn3)n[nH]c2c1,inactive,–,–,–,inactive,–,inactive,inactive,–,–,–
C#C[C@]1(OC(C)=O)CC[C@H]2[C@@H]3CCC4=C/C(=N/O)CC[C@@H]4[C@H]3CC[C@@]21CC,–,–,–,–,inactive,–,–,inactive,inactive,-41.4% (inactive),–
O=C1OC2(c3ccc(O)cc3Oc3cc(O)ccc32)c2ccc(N=C=S)cc21,–,inactive,inactive,3.25% (inactive),–,–,22.3 µM (active),inactive,12.5 µM (active),–,–
CCOC(=O)Cn1cccc1-c1nc(-c2ccc(OC)cc2)c(-c2ccc(OC)cc2)s1,–,inactive,–,–,–,inactive,inactive,–,inactive,–,–
O=C(O)c1cc(O)c2ccccc2c1O,–,50.5 µM (active),61.1 µM (active),-58.1% (inactive),19.5 µM (active),–,–,21.9 µM (active),19.5 µM (active),–,–
CC1(C)CCC[C@]2(C)[C@H]3CC(=O)O[C@]3(C)CC[C@@H]12,inactive,–,–,–,inactive,inactive,inactive,inactive,49 µM (active),–,–
O=c1[nH]c2ccccc2n1CCCN1CCN(C(c2ccccc2)c2ccccc2)CC1,–,–,–,–,23.9 µM (active),12 µM (active),inactive,23.9 µM (active),inactive,–,–
O=C1c2ccccc2C(=O)N1SC1CCCCC1,–,89.7 µM (active) and 89.8 µM (active),–,–,38.9 µM (active),24.5 µM (active) and 38.9 µM (active),inactive,inactive and 43.6 µM (active),12.3 µM (active) and 21.9 µM (active),–,–
COC(=O)C1=C(C)NC(C)=C(C(=O)OCCN2CCN(C(c3ccccc3)c3ccccc3)CC2)C1c1cccc([N+](=O)[O-])c1 (stereo unspecified),–,inactive,11.9 µM (active),–,–,–,inactive,–,inactive,-44.8% (inactive),–
